An excerpt weighted towards active compounds, which were near 2.9% of everything screened.
Glyco luc inh – N-linked glycosylation inhibition; 360,000 tested, 0.23% active; D54 ERlucT glycosylation luciferase reporter, 24 h; percent of 100 nM tunicamycin response; AID 588692; reporter increase, % at 12.5 µM;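 active means mean luciferase reporter signal, scaled so untreated is 0 and the glycosylation-blocking control 100, at or above a set limit in every replicate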;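 further: luciferase carries N-glycosylation sites so blocking glycosylation raises the light; 0% = median of neutral control wells and 100% = median of 100 nM tunicamycin wells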
Wnt bcat act – activates Wnt/beta-catenin signaling in a reporter cell assay; activator, plate reader; activation, % at 9.35 µM; 300,000 tested, 1.2% active; AID 743398; in the data active means activation above about 30%, passing the limit was not always enough;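 further: 0% = neutral control wells and 100% = positive control wells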
MITF act – MITF TRPM1 promoter activation in melanoma cells; SK-MEL-5 TRPM1-promoter luciferase, 24 h; % of positive control, neutral wells = 0; activation, % at 12.5 µM; 300,000 tested, 0.75% active;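 active means mean activation of at least 80% with every replicate also reaching 80%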;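 further: 0% = neutral control wells and 100% = parthenolide positive control wells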
MITF TRPM1 inh – inhibitors of MITF-driven TRPM1 promoter in melanoma cells | SK-MEL-5 TRPM1 promoter luciferase, 24 h | 330,000 tested, 0.83% active | AID 488899 | inhibition, % at 12.5 µM;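 active means mean inhibition across replicates of 60% or more, whatever share of single replicates reaches that level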
PfHsp90 yeast 2 – reduces growth (ATP signal) of yeast expressing P. falciparum Hsp90; S. cerevisiae expressing PfHsp90, BacTiter-Glo ATP, 48 h; yeast lacking PDR1 and PDR3 efflux regulators; inhibition, % at 9.4 µM; 310,000 tested, 0.32% active; AID 504621;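 active means every replicate shows inhibition above about 80%, whatever the replicate mean, limit read from the data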;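 further: 0% = DMSO neutral controls and 100% = 20 µM radicicol positive controls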
NSD2 inh – inhibitors of human histone methyltransferase NSD2; 310,000 tested, 0.54% active; inhibition, % at 12.5 µM; NSD2 peptide methylation, AlphaScreen, 120 min; AID 743445; O96028; in the data active means inhibition above about 50%
Target sequence (O96028 whole entry, looked up): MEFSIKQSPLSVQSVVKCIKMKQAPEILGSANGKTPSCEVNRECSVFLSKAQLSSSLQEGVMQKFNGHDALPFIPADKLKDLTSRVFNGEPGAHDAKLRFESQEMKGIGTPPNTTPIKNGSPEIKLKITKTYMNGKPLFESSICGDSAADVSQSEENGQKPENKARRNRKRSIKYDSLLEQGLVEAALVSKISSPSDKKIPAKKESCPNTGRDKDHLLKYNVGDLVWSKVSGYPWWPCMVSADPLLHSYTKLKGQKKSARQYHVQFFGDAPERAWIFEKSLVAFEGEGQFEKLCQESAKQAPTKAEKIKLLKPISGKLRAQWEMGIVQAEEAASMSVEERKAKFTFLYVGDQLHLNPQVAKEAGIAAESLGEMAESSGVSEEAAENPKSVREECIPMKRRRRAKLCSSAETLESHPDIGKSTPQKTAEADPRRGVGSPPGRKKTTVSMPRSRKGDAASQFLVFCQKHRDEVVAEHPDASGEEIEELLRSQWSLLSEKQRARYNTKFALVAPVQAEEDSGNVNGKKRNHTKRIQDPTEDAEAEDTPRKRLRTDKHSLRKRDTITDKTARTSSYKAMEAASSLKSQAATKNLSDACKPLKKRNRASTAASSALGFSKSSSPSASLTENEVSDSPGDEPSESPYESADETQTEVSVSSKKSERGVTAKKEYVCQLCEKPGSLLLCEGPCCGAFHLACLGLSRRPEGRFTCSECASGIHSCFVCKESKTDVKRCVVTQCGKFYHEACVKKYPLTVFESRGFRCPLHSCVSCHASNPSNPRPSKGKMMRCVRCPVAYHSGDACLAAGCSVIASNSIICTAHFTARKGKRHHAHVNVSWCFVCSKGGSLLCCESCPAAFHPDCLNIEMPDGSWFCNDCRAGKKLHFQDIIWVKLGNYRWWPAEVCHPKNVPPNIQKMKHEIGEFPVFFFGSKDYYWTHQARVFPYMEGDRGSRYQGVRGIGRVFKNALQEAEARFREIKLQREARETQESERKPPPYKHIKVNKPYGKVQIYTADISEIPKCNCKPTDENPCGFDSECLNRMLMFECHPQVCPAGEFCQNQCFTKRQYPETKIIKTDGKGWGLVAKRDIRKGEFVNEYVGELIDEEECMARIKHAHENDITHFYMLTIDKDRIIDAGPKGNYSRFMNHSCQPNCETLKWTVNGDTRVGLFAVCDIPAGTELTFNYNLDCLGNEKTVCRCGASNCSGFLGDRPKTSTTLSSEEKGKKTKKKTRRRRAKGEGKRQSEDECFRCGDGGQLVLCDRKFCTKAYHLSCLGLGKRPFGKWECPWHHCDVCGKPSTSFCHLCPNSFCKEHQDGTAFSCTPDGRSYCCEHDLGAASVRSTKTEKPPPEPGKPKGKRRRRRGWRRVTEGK
Alpha artifact – AlphaScreen assay artifact in NSD2 counter-screen; AlphaScreen artifact counterscreen, preloaded methylated H4 peptide; 1,500 tested, 9.4% active; AC35, µM (doses to about 10 µM), for inactives: top-dose activity change, negative = signal loss; shares compounds with NSD2 inh; call rule not given here
Active calls of the source: *; x = not tested or not shown.

SMILES	Glyco luc inh	Wnt bcat act	MITF act	MITF TRPM1 inh	PfHsp90 yeast 2	NSD2 inh	Alpha artifact
O=C(C1CC1)N1CCc2[nH]c3ccccc3c2C1	6.5	-0.7	x	-4.8	x	100.2*	-3.3%
CC(C)Oc1ccc(C(=O)Nc2c3c(nn2C(C)(C)C)CS(=O)(=O)C3)cc1	-1.9	0.5	-3.7	-1.3	4.9	1.3	x
Cc1cc2c(s1)c1cnn(Cc3cc(F)c(F)cc3F)c(=O)c1n2C	x	x	x	x	x	-0.8	x
CCCNC(=O)C1(C)CCN(Cc2noc(-c3ccccc3OC)n2)C1 (stereo unspecified)	-0.6	-1.0	x	x	x	0.4	x
COc1ccc(NC(=O)CSc2nc(C)cc(=O)[nH]2)cc1OC	x	x	x	x	x	5.7	x
COc1ccc(OCCSc2nnc(C(C)NC(=O)c3ccccc3F)n2C)cc1 (stereo unspecified)	-0.6	-0.3	-9.2	10.6	1.6	1.5	x
NC(=S)NN=Cc1nccc2ccccc12	-9.3	-21.4	-38.1	38.0	-2.3	8.2	x
CSC1=NSC2=NC(=O)/C(=C/c3coc4ccccc4c3=O)C(=N)N12	-1.0	7.7	-12.1	13.9	-20.0	74.9*	0.2%
O=C(Cn1cnc2c(cnn2-c2ccccc2)c1=O)OCc1ccccc1	1.0	x	x	-46.3	x	94.9*	4.6%
Cc1csc(NC(=O)CCNC(=O)c2ccc([N+](=O)[O-])cc2)n1	0.1	-3.3	-11.2	13.8	5.2	0.1	x
CC1CCC2C(C1)c1sc(=O)[nH]c1SC2(C)C (stereo unspecified)	-1.1	x	-5.9	7.0	-187.4	111.0*	-2.0%
CCNCCNc1ccc(Cl)cc1[N+](=O)[O-]	-3.0	-7.8	-8.0	5.7	64.5	63.8*	-3.4%
CC1(C(=O)NCC2CC2)CCN1C(=O)C1(c2ccc(Cl)cc2)CC1 (stereo unspecified)	-1.6	-2.6	x	x	x	0.9	x
CCOC(=O)C(C)On1c(-c2cccc(Cl)c2)nc2ccc([N+](=O)[O-])cc21 (stereo unspecified)	2.6	x	24.9	-23.6	-6.6	2.0	x
COc1cc(C)c2sc3ccccc3c(=O)c2c1NCCN(C)C	21.2	-3.4	x	x	x	161.3*	3.25µM*
O=C1C=C(N2CCCCC2)c2ccccc2C1=O	-20.7	-11.9	x	x	x	114.1*	-0.4%
CCCCN(C)S(=O)(=O)c1ccc(C(=O)N(CCN(C)C)c2nc3ccc(C)cc3s2)cc1	0.2	-5.6	17.4	-13.5	11.5	1.3	x
CSC1=NSC2=NC(=O)/C(=C/c3coc4ccc(O)cc4c3=O)C(=N)N12	2.8	1.8	-3.7	5.0	0.5	x	x
O=C(CCC1CCN(C(=O)Cc2c(F)cccc2F)CC1)NC1CC1	1.7	1.4	10.3	-8.8	-12.5	0.1	x
CCCCn1nnc(NC(=O)c2ccco2)n1	-0.7	x	24.9	-24.9	3.7	122.8*	3.2%
CCCC(=O)NCC(c1cccs1)S(=O)(=O)c1ccc(C)cc1 (stereo unspecified)	1.1	2.1	12.0	-9.1	-7.4	3.4	x
COC(=O)c1nn(C)c(=O)[nH]c1=O	-0.6	-4.5	13.0	-14.7	-3.7	51.1*	0.5%
COc1ccc(-c2c(C)nc3c(-c4ccccn4)cnn3c2N)cc1	-17.2	22.4	x	x	-15.5	-1.6	x
CCOC(=O)CCCCC(=O)c1[nH]c(=O)[nH]c1CSc1nc(C)cc(=O)[nH]1	-0.3	0.0	1.1	-1.2	-9.6	105.9*	-9.3%
O=C(Nc1ccc2c(c1)OCO2)c1cnccn1	-0.2	-1.5	43.8	-46.0	17.8	-3.4	x
SMILES	Glyco luc inh	Wnt bcat act	MITF act	MITF TRPM1 inh	PfHsp90 yeast 2	NSD2 inh	Alpha artifact
CC(=O)Nc1ccc(-c2cn3cc(C)ccc3n2)cc1	-8.0	x	13.8	-17.3	-4.3	-2.4	x
CCc1c(C)c2cc(Cl)c(O)c(CN(C)C)c2oc1=O	0.3	-2.3	-2.2	3.8	5.4	0.4	x
CCN(CC)S(=O)(=O)c1ccc(-c2cn3cc(Cl)ccc3n2)cc1	6.1	7.9	22.0	-27.6	3.8	76.8*	1.8%
Cc1ccc(NC2=CC(=O)C(=O)c3ccccc32)cc1	-15.2	72.7*	-94.0	95.2*	x	64.6*	0.1%
c1cc(-c2ccoc2)n2ccnc2c1	-1.7	11.0	x	x	x	104.5*	-1.1%
COc1cc(/C=C2\CCC(C3CCCC3)C2=O)cc(OC)c1OC (stereo unspecified)	-10.6	16.0	44.1	-44.8	7.3	-1.0	x
CC(C)(C)c1ccc(C#C[C@@H]2C=C[C@@H](O)[C@@H](COC(=O)NCc3ccccc3)O2)cc1	x	5.1	x	x	x	x	x
NS(=O)(=O)c1ccc(NC2=CC(=O)C(=O)c3ccccc32)cc1	-6.9	0.2	x	77.8*	-19.8	57.8*	-4.8%
COc1ccc(C(=O)Nc2ccc(N3CCN(C(=O)c4ccccc4)CC3)cc2)cc1[N+](=O)[O-]	-3.4	-1.7	-6.9	9.4	x	21.9	x
CCNC1CCC(Nc2ccnc3cc(Cl)ccc23)CC1 (stereo unspecified)	3.4	-3.6	-23.8	24.7	-21.5	89.0*	-4.8%
Nc1ncnc(NCc2ccccc2)c1[N+](=O)[O-]	-8.5	-9.4	0.8	-6.9	7.4	53.1*	-0.6%
CC1(C)CN(c2cccc(C#N)c2)C1=O	2.2	-1.4	4.8	-2.3	0.4	55.9*	-3.4%
O=C(Cc1c[nH]c2ccccc12)Nc1ccc(Nc2cccnc2)c(-c2ccc(-c3ccccc3)cc2F)c1	x	-6.1	x	x	x	x	x
S=C1NCN(Cc2ccco2)CN1CCc1ccccc1	0.8	-0.5	x	0.7	3.8	53.3*	-2.9%
CN(C(=O)CSc1nc2ccccc2s1)c1c(N)n(Cc2ccccc2)c(=O)[nH]c1=O	-0.8	-0.2	-0.3	1.2	-9.8	-0.9	x
Oc1ccc(Br)cc1C1Nc2ccccc2S1 (stereo unspecified)	0.8	9.5	37.0	-33.8	-23.0	-3.4	x
CCN(CC)C(=O)C1=C(C)N(Cc2ccc(C(C)(C)C)cc2)C(=O)C(CC(=O)NCCN2CCOCC2)C1 (stereo unspecified)	-0.3	-1.8	x	x	x	x	x
CCN(CC)CCNC(=O)c1cc2cc(Br)ccc2s1	-8.7	-0.3	-2.4	1.3	10.4	56.4*	-4.2%
N=C1S/C(=C\c2ccc(-c3ccccc3C(=O)O)o2)C(=O)N1c1ccc2c(c1)OCO2	1.5	-0.7	10.6	-6.2	-0.9	98.6*	-4.2%
